Results on 15 compounds are retold here after PubChem BioAssay.

Assay [1] is described as follows: compound effects on lung adenocarcinoma cell viability – A549, calcein-AM fluorescence, 48 h, basal, profiling panel (AID 1162). The note with it: higher = more signal.
A short description of assay [2]: compound effects on differentiated 3T3-L1 adipocyte viability – cell-based, 3T3-L1 adipocytes, calcein-AM fluorescence, 48 h, basal, profiling panel (AID 1163). Particulars: 3T3-L1 adipocytes viability, higher = more signal.
Assay [3] in a line: compound effects on hepatocellular carcinoma cell viability – HepG2, calcein-AM fluorescence, 48 h, basal, profiling panel (AID 1164). The note with it: higher = more signal.
Assay [4] can be described thus: compound effects on multiple myeloma cell viability – MM1S, calcein-AM fluorescence, 48 h, basal, profiling panel (AID 1165).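 Note: viability of MM1S multiple myeloma cells under basal unstimulated conditions.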 The note with it: higher = more signal.
Assay [5] is described as follows: calcein-AM signal in unstimulated myeloma cells – cell-based, calcein-AM fluorescence, 48 h, PK04 Diversity Set, profiling panel (AID 1166).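 Note: cells grown under basal conditions without added stimulus.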 The note with it: RPMI8226 myeloma viability, higher = more signal.
A short description of assay [6]: JC-1 mitochondrial signal, unstimulated HepG2 cells – cell-based, JC-1 fluorescence, 24 h, 100 nL compound, profiling panel (AID 1167). The note with it: HepG2 mitochondrial potential, higher = more signal.
Assay [7] is described as follows: JC-1 mitochondrial signal, unstimulated adipocytes – cell-based, JC-1 fluorescence, 3T3-L1 adipocytes, 24 h, 100 nL compound, profiling panel (AID 1168). The note with it: JC-1 mitochondrial fluorescence, higher = more signal, called active from +8 up or from −8 down.
Assay [8] can be described thus: JC-1 mitochondrial signal, unstimulated myeloma cells – cell-based, JC-1 fluorescence, RPMI8226, 24 h, 100 nL compound, profiling panel (AID 1169). The note with it: JC-1 mitochondrial potential fluorescence, higher = more signal.
The nature of assay [9]: JC-1 mitochondrial signal, unstimulated MM1S myeloma – cell-based, JC-1 fluorescence, 24 h, 100 nL compound, profiling panel (AID 1170). Particulars: MM1S mitochondrial potential, higher = more signal.
Assay [10] can be described thus: resazurin metabolic signal in A549 cells – cell-based, resazurin fluorescence, 24 h, PK04 Diversity Set, profiling panel (AID 1171). The note with it: A549 viability, higher = more signal, called active from +8 up or from −8 down. (Resazurin is reduced to fluorescent resorufin, in cell work by metabolically active cells.)

Activity calls are given as the source filed them.
Note: test concentration not given here.

Take `O=S(=O)(NCCCO)c1ccc(Br)cc1`: the z-score is 0.819 in assay [1]; -0.307 in [2]; 0.492 in [3]; 0.704 in assay [4]; 1.24 in assay [5]; 0.76 in assay [6]. In addition, the z-score in assay [7] was 0.371 (inactive); in assay [8], 0.514; in [9] it was -0.722; in assay [10], -0.285 (inactive).

For the compound `C[n+]1ccc2ccc(O)cc2c1`, the z-score was -0.274 in [1]; 0.509 in [2]; -1.33 in [3]; 0.653 in assay [4]; -1.91 in assay [5]; -0.774 in assay [6]. The z-score in assay [7] is -0.917 (inactive); in assay [8], 1.03; in assay [9], -0.723; in assay [10], -0.733 (inactive).

For `C[C@H]1C2[C@H](Cc3ccccc3)NC(=O)[C@]23C(=O)N[C@H](Cc2ccccc2)C(=O)N[C@H](Cc2ccccc2)C(=O)NC/C=C/CCC/C=C/C3[C@@H]2O[C@]12C` (stereo not given in full), the z-score in assay [1] was 0.144; in assay [2], 1.58; in [3] it was -0.385; in assay [4], -1.01; in [5], -3.48; in assay [6], 1.71. Besides, the z-score was -0.77 (inactive) in assay [7], -0.469 in [8], -1.08 in [9] and -1.5 (inactive) in assay [10].

Regarding `O=C1c2ccccc2[C@@]2(Cc3ccccc3N(Cc3ccccc3)C2=O)[C@H](c2ccc(CO)cc2)N1Cc1ccccc1C(F)(F)F`, the z-score in assay [1] was 0.74; in assay [2], 1; in assay [3], 1.22; in assay [4], 0.166; in [5] it was 0.816; in [6], 1.28. The z-score in assay [7] is 0.084 (inactive); in assay [8] it was -0.0385; in assay [9], 0.29; in assay [10], -1.16 (inactive).

For the compound `O=C1C[C@@](C(=O)O)(c2ccc([N+](=O)[O-])cc2)[C@@H](c2ccc(CO)cc2I)N1C1CCCCC1`, the z-score in assay [1] was 1.05; in assay [2], 1.32; in assay [3] it was 0.279; in assay [4], -3.6; in assay [5], -3.61; in assay [6], 0.053. The z-score in assay [7] is -0.962 (inactive); in assay [8], -0.826; in assay [9], -1.86; in assay [10], 0.597 (inactive).

`CCCNC(=O)[C@@]1(C)c2ccccc2C(=O)N(C(C)C)[C@H]1c1ccc(CO)cc1`: the z-score in assay [1] was -0.23; in assay [2], 0.793; in assay [3], -0.13; in assay [4], -0.634; in assay [5], -0.025; in [6], 0.977. In addition, the z-score in [7] was -0.0917 (inactive); in assay [8], 0.0976; in assay [9] it was -0.426; in assay [10] it was 0.788 (inactive).

In the case of `O=C1[C@H]2C=C(Br)[C@H](C[C@@H]2OCCOCCO)[C@@]12CO2`, the z-score in assay [1] is -0.43; in assay [2], -0.577; in assay [3] it was -0.96; in assay [4] it was -0.368; in assay [5], -0.674; in assay [6] it was -1.33. Further, the z-score in assay [7] was -0.454 (inactive); in assay [8], 0.406; in [9] it was -0.137; in assay [10] it was -0.274 (inactive).

Take `COC(=O)[C@@]1(Cc2ccccc2)[C@H]2c3cc(C(=O)N(C)C)n(Cc4ccccc4)c3C[C@H]2CN1C(=O)c1ccccc1`: the z-score in [1] was -1.19; in assay [2], -0.93; in assay [3], -0.775; in assay [4] it was -0.143; in assay [5] it was -0.747; in assay [6] it was 1.14. The z-score in assay [7] is -0.655 (inactive); in assay [8] it was 0.599; in assay [9], -1.06; in [10], -0.407 (inactive).

`O=C1O[C@H](c2ccccc2)[C@H](c2ccccc2)N2[C@H]1[C@@H](C(=O)N1CCCCCCC1)[C@]1(C(=O)Nc3ccc(C#CC4=CCCCC4)cc31)[C@H]2c1ccc(O)cc1`: the z-score in [1] was -0.674; in assay [2] it was 1.01; in assay [3] it was -0.0827; in assay [4], -0.181; in assay [5] it was -0.773; in [6], -1.28. Moreover, the z-score in assay [7] was 0.634 (inactive); in [8] it was -0.179; in assay [9] it was -1.28; in [10] it was 0.327 (inactive).

With `Cc1ccccc1/C=C/C=O`, the z-score was 1.59 in assay [1]; -0.345 in assay [2]; 0.93 in assay [3]; -0.499 in assay [4]; 0.0415 in assay [5]; 1.65 in assay [6]. Also, the z-score in assay [7] was 1.39 (inactive); in [8], 0.426; in [9], -0.962; in assay [10], -0.122 (inactive).

`C=C(CCCC)/C(=C/C[C@H](OC(C)=O)c1ccc(CO)o1)c1cc(C(=O)OC)ccc1OC`: the z-score in assay [1] is -0.0865; in assay [2], 1.03; in [3], -0.888; in assay [4], -2.21; in assay [5], -2.15; in assay [6], -0.854. The z-score is -0.356 (inactive) in [7], 0.292 in [8], 0.6 in [9] and -0.684 (inactive) in [10].

As for `[N-]=[N+]=NCc1ccccc1[C@H]1OC(c2ccc(OCCCO)cc2)=N[C@@]1(Cc1ccccc1)C(=O)O`, the z-score in assay [1] is 1.17; in assay [2], -1.06; in assay [3] it was 0.991; in assay [4], 0.791; in assay [5] it was 0.465; in assay [6], -0.0179. Besides, the z-score is 0.241 (inactive) in [7], -0.491 in [8], -0.804 in assay [9] and 0.932 (inactive) in assay [10].

Take `COc1ccc([Si](C)(C)[C@H]2[C@H](CC(=O)N3Cc4ccccc4C[C@H]3CO)O[C@@]3(C(=O)N(Cc4cccc(I)c4)c4ccccc43)[C@@H]2C)cc1`: the z-score was -0.817 in assay [1]; 0.0894 in assay [2]; -0.693 in assay [3]; -2.42 in [4]; -4.12 in assay [5]; 1.33 in assay [6]. The z-score in assay [7] was 0.814 (inactive); in [8], -1.06; in assay [9] it was -0.605; in [10], -1.84 (inactive).

Turning to `CCCCCN1CC=CC23O[C@@H]4C=CCCOC(=O)C4[C@H]2C(=O)N(CCCO)[C@@H]3C1=O` (stereo not given in full), the z-score in [1] is -0.55; in [2], 0.133; in [3], -0.904; in [4], 0.0357; in assay [5], -0.0158; in assay [6], -0.639. In addition, the z-score in [7] is -0.361 (inactive); in [8] it was -0.606; in [9], 0.00824; in assay [10] it was -0.0645 (inactive).

With `C[N+](C)(C)CCCCNC(=O)[C@H]1C[C@H]2C(=O)N3CCC[C@H]3C(=O)N2[C@H]1c1ccc(O)cc1`, the z-score is -0.814 in [1]; 0.0179 in assay [2]; -0.674 in [3]; -0.642 in [4]; -0.772 in assay [5]; -1.1 in assay [6]. Also, the z-score is -1.5 (inactive) in [7], 0.0553 in assay [8], -0.38 in assay [9] and 0.0558 (inactive) in assay [10].
